Here are results for 29 compounds from PubChem BioAssay (EPA / NIEHS).

Results filed as inconclusive are left out. Active and inactive are the calls of the source. How the source made its calls, unless noted: active means hit-call score of the fitted dose curve at least 0.9, where 1 is the maximum; inconclusive means response in the unintended direction; inactive means score below 0.9.

For test [1], the target named is Bile acid receptor (Homo sapiens) (UniProt Q96RI1). As to the kind of experiment: OT_FXR_FXRSRC1_0480: Odyssey Thera (OT) 8-hour HEK293T Protein-Complementation Assay for Farnesoid X receptor/SRC-1 Co-activator (AID 2283383). The procedure, abridged: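 HEK293T cells expressing FXR and SRC-1 fused to reporter fragments were dosed with compound for 8 h; fluorescence from the reconstituted reporter marked co-activator recruitment. Gain of signal was fitted against the DMSO baseline.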
Sequence of Bile acid receptor (Homo sapiens) (Q96RI1 whole entry, looked up, the tested form may be a part): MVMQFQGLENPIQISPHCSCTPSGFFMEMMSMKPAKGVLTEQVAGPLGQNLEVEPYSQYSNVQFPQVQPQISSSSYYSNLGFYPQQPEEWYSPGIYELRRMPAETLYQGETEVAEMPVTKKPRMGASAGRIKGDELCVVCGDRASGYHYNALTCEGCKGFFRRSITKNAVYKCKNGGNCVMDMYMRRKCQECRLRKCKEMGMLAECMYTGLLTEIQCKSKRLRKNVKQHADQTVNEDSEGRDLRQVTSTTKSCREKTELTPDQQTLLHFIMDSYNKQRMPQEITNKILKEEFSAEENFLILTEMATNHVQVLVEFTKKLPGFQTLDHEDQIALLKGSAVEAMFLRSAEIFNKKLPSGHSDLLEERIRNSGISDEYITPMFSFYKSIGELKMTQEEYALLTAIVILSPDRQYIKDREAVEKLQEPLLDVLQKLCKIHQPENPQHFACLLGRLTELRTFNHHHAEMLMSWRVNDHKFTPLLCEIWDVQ

Test [2] shares this target. As to the kind of experiment: OT_FXR_FXRSRC1_1440: Odyssey Thera (OT) 24-hour HEK293T Protein-Complementation Assay for Farnesoid X receptor/SRC-1 Co-activator (AID 2283384). The procedure, abridged:
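HEK293T cells were dosed with compound and read 24 h later by fluorescence intensity from protein-fragment complementation reporting FXR/SRC-1 co-activator interaction. Gain of signal was fitted relative to DMSO negative control as baseline.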

The target of test [3] is Retinoic acid receptor RXR-alpha (Homo sapiens) (UniProt P19793). As to the kind of experiment: OT_NURR1_NURR1RXRa_1440: Odyssey Thera (OT) 24-hour HEK293T Protein Complementation Assay for Nurr1/retinoid X receptor (RXR) (AID 2283386). The procedure, abridged:
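HEK293T cells were dosed with compound and read 24 h later by fluorescence intensity in a protein-fragment complementation format, where Nurr1–RXRα interaction reconstitutes a split reporter. Activity was fitted as gain of signal relative to DMSO baseline.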

In test [4] the target is Peroxisome proliferator-activated receptor gamma (Homo sapiens) (UniProt P37231). As to the kind of experiment: OT_PPARg_PPARgSRC1_0480: Odyssey Thera (OT) 8-hour Protein-Complementation Assay for Peroxisome Proliferator-activated Receptor Gamma / SRC-1 Co-activator (AID 2283387).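 Further: nuclear to cytoplasmic split Venus YFP fluorescence ratio reporting PPARg SRC-1 interaction.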 In short, it runs like this:
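HEK293T transiently transfected with PPARg and SRC-1 fused to Venus YFP fragments, compounds 8 h at 37C. Fixed, Draq5-stained cells imaged; nuclear/cytoplasmic 488 nm fluorescence ratio over at least 350 cells per image; gain fitted versus DMSO.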

The target is the same in test [5]. As to the kind of experiment: OT_PPARg_PPARgSRC1_1440: Odyssey Thera (OT) 24-hour Protein-Complementation Assay for Peroxisome Proliferator-activated Receptor Gamma/ SRC-1 Co-activator (AID 2283388). In short, it runs like this:
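Transient HEK293T, YFP fragments 1-158/159-239 (mutant IFP1/IFP2) fused to PPARg/SRC-1; 24 h dosing; fix 4% formaldehyde, Draq5; Opera imaging 488/635 nm; N/C ratio, gain vs DMSO.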

The target in test [6] is Retinoic acid receptor RXR-alpha (Homo sapiens) (UniProt P19793). As to the kind of experiment: OT_NURR1_NURR1RXRa_0480: Odyssey Thera (OT) 8-hour HEK293T Protein Complementation Assay for Nurr1/retinoid X receptor (RXR) (AID 2283385). In short, it runs like this:
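HEK293T cells expressing Nurr1 and RXRα fused to reporter fragments were dosed with compound for 8 hours. Complex formation was read as fluorescence intensity and analysed as gain of signal against DMSO as baseline.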

For test [7], the target named is Estrogen receptor (Homo sapiens) (UniProt P03372). As to the kind of experiment: OT_ERa_GFPERaERE_0480: Odyssey Thera (OT) 8-hour HeLa Transcription Induction Assay for Estrogen Receptor (AID 2283381; active means hit-call score of the fitted dose curve at least 0.9, where 1 is the maximum; inactive means score below 0.9). The procedure, abridged: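 HeLa cells dosed with compound and imaged by fluorescence microscopy at 8 h; GFP induction from an ERE reporter quantified by high-content image analysis and fitted as gain of signal against DMSO baseline.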
Sequence of Estrogen receptor (Homo sapiens) (P03372 whole entry, looked up): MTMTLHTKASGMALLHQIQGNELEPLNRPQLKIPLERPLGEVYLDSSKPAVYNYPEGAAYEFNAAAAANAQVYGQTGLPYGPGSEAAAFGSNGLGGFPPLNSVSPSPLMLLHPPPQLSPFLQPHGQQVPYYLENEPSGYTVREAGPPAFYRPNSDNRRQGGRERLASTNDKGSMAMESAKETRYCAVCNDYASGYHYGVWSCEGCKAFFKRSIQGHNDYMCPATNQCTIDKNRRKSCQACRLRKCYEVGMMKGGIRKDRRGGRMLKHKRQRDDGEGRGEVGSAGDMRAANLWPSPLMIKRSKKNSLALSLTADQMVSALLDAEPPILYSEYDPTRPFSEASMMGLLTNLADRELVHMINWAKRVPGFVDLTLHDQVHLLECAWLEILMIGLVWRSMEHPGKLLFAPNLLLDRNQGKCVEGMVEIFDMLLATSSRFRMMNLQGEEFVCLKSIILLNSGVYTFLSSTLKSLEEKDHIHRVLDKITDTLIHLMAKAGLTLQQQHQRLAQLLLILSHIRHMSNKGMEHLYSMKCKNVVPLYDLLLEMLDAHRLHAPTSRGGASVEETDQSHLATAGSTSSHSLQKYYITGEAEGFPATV

Test [8] shares this target. As to the kind of experiment: OT_ERa_GFPERaERE_0120: Odyssey Thera (OT) 2-hour HeLa Transcription Induction Assay for Estrogen Receptor (AID 2283382). Here is the method:
OT_ERa_GFPERaERE_0120 is a cell-based, single-readout assay that uses HeLa, a human cervix cell line, with measurements taken at 2 hours after chemical dosing in a 384-well plate.OT_ERa_GFPERaERE_0120 is one of one assay component(s) measured or calculated from the OT_ERa_GFPERaERE_0120 assay. It is designed to make measurements of fluorescent protein induction, a form of inducible reporter, as detected with optical microscopy: fluorescence microscopy signals by Microscopy technology.Data from the assay component OT_ERa_GFPERaERE_0120 was analyzed into 1 assay endpoint. This assay endpoint, OT_ERa_EREGFP_0120, was analyzed in the positive analysis fitting direction relative to DMSO as the negative control and baseline of activity. Using a type of inducible reporter, measures of receptor for gain-of-signal activity can be used to understand the reporter gene at the pathway-level as they relate to the gene ESR1. Furthermore, this assay endpoint can be referred to as a primary readout, because the performed assay has only produced 1 assay endpoint. To generalize the intended target to other relatable targets, this assay endpoint is annotated to the nuclear receptor intended target family, where the subfamily is steroidal.
All assay endpoints are quantified using high content image analysis algorithms.

Test [9] can be described thus: CEETOX_H295R_11DCORT: CeeTox H295R High-throughput Steroidogenesis Assay for 11-Deoxycortisol (11DCORT) (AID 2283432; active means hit-call score of the fitted dose curve at least 0.9, where 1 is the maximum; inactive means score below 0.9). As to conditions: actives raise or lower the signal. In short, it runs like this:
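H295R cells prestimulated 48 h with 10 uM forskolin, then exposed 48 h to chemical in 0.1% DMSO. 11-Deoxycortisol in medium quantified by HPLC-MS/MS after MTBE extraction; bidirectional fit versus DMSO. MTT viability read in same wells.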

The nature of test [10]: CEETOX_H295R_OHPREG: CeeTox H295R High-throughput Steroidogenesis Assay for OH-Pregnenolone (OHPREG) (AID 2283434; active means hit-call score of the fitted dose curve at least 0.9, where 1 is the maximum; inactive means score below 0.9). As to conditions: actives raise or lower the signal. The procedure, abridged: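 H295R cells pre-stimulated 48 h with 10 uM forskolin, then exposed 48 h to chemical in 0.1% DMSO. 17alpha-hydroxypregnenolone in medium quantified by MTBE extraction and HPLC-MS/MS; bidirectional fit versus DMSO, viability checked by MTT.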

Sequence of Retinoic acid receptor RXR-alpha (Homo sapiens) (P19793 whole entry, looked up, the tested form may be a part): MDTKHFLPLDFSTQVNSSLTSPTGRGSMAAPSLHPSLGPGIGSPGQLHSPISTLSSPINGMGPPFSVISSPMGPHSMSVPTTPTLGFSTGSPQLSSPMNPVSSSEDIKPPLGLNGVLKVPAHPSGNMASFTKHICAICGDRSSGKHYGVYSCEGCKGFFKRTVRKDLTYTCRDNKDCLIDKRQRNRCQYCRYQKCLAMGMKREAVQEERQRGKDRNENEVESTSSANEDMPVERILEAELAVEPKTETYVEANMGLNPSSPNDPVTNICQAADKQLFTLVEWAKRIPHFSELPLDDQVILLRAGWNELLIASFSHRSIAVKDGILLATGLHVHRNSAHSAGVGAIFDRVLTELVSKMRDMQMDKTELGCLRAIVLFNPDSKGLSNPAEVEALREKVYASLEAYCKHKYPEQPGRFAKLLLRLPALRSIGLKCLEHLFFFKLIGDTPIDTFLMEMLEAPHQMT
Sequence of Peroxisome proliferator-activated receptor gamma (Homo sapiens) (P37231 whole entry, looked up, the tested form may be a part): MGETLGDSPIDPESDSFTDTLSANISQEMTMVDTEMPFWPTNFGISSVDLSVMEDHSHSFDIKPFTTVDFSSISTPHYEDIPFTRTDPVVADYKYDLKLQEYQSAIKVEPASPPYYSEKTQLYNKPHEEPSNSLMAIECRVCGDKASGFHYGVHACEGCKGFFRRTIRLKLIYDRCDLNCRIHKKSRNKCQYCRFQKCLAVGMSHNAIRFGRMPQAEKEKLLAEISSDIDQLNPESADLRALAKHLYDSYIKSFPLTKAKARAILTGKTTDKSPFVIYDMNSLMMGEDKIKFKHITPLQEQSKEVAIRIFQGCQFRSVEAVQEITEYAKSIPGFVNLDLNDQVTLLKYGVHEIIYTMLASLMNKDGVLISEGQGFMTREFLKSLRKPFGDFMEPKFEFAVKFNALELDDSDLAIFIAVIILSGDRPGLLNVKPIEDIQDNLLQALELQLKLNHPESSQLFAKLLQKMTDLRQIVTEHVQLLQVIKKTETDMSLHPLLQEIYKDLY

As for `CC1CCC(C(C)C)C(O)C1` (stereo not given), the result in test [1], in [2], in test [3], in test [4] and in test [5] was inactive.

As for `O=C(CC(=O)c1ccccc1)c1ccccc1`, the call in [1], in test [2], in test [6], in [4] and in test [5] was inactive. The concentration at half-maximal activity (AC50) (in general, the concentration giving half of the maximal activity seen) in test [3] is 81.5 µM (active).

On to `C=C(C)C(=O)OCCOC1CC2CC1C1C=CCC21` (stereo not given), for which the concentration at half-maximal activity (AC50) in test [1] is 72.3 µM (active). Besides, the call in test [2], in test [6], in test [4] and in test [5] was inactive.

Consider `CC(=O)O[C@@H]1CC2CCC1(C)C2(C)C` (stereo not given in full), for which the result in test [1], in test [6], in test [3], in test [4] and in test [5] was inactive.

As for `O=C(Nc1ccc2c(O)c(N=Nc3ccc(N=Nc4ccc(S(=O)(=O)O)cc4)cc3)c(S(=O)(=O)O)cc2c1)c1ccccc1`, the call in [7], in test [8], in [6], in test [3], in test [4] and in test [5] was inactive.

For `CSCCC=O`, the result in test [1], in [2], in test [6], in test [4] and in test [5] was inactive.

For the compound `O=CCc1ccccc1`, the AC50 in test [1] is 30.1 µM (active); in test [6], 19.1 µM (active). For the same compound, the compound was classed as inactive in test [3], in test [4] and in test [5].

Regarding `CCc1cc(C(C)(C)C)c(O)c(C(C)(C)C)c1`, the concentration at half-maximal activity (AC50) in test [1] was 33.6 µM (active); in test [6], 83.8 µM (active); in [3], 86.2 µM (active). Also, the compound was called inactive in [2], in [4], in [5], in [9] and in test [10].

On to `CCCCOC(=O)CCCCCCCC(=O)OCCCC`, for which the compound was called inactive in test [1], in test [6], in test [3], in [4] and in test [5].

`CCCCCCCCSCCO`: the half-maximal activity concentration (AC50) in test [1] was 74.1 µM (active). Moreover, the compound was classed as inactive in test [2], in test [6], in [3], in [4] and in test [5].

Take `CC(C)CCCCCCc1ccc(OCCOCCO)cc1`: the call in test [7], in [8], in test [3], in test [4] and in test [5] was inactive.

Regarding `OCC(O)c1ccccc1` (stereo not given), the compound was classed as inactive in [7], in test [8], in test [6] and in test [3].

`O=[N+]([O-])c1ccc(O)cc1C(F)(F)F`: the compound was called inactive in [1], in test [4] and in test [5]. In addition, the AC50 in [2] is 77.1 µM (active); in test [3], 86.8 µM (active).

`CC(C)CC(C)CC(O)CC(C)C` (stereo not given): the outcome in test [1], in test [2], in test [3], in test [4] and in [5] was inactive.

Turning to `C=CC(=O)OCCCC`, the compound was classed as inactive in [1], in test [2], in [6] and in [3].

Turning to `CCCCCCCCCCCC(=O)OCC(O)CO` (stereo not given), the compound was called inactive in test [7], in test [8], in [6], in test [3], in [4] and in test [5].

Take `CCCC(C)=O`: the compound was called inactive in test [1], in [2], in test [6], in test [3], in test [4] and in [5].

As to `CCCCC1CCC(O)CC1` (stereo not given), the compound was called inactive in test [1], in [2], in test [6], in test [3], in [4] and in test [5].

Regarding `Nc1ccccc1[N+](=O)[O-]`, the compound was classed as inactive in test [1], in test [2], in [6], in [3], in [4] and in test [5].

`CC(C)c1ccccc1O`: the call in test [1], in [6] and in test [3] was inactive.

As for `c1ccc(Oc2ccccc2)cc1`, the outcome in test [1] and in [6] was inactive.

As for `CC(C)NCC(O)COc1ccc(CC(N)=O)cc1` (stereo not given), the call in test [7], in test [8], in test [6], in test [3], in test [4] and in test [5] was inactive.

Regarding `O=C1NC2NC(=O)NC2N1` (stereo not given), the call in [1], in test [2], in test [6], in [3], in test [4] and in test [5] was inactive.

Consider `CCCCCCCCCCCCCC(=O)OCC(O)CO` (stereo not given), for which the concentration at half-maximal activity (AC50) in test [1] was 79.8 µM (active); in test [2], 82.9 µM (active). The compound was classed as inactive in test [6] and in test [3].

In the case of `CCCCCCCCN1CCCC1=O`, the half-maximal activity concentration (AC50) in test [1] is 50 µM (active). Also, the compound was classed as inactive in test [2], in test [6], in test [3], in test [4], in test [5] and in test [9]. For the same compound, the compound was classed as inactive in [10].

For `CCOC(=O)c1ccc(N)cc1`, the compound was classed as inactive in [1], in test [6], in test [4] and in test [5]. Moreover, the AC50 in test [2] is 20.2 µM (active); in test [3], 31.8 µM (active).

As for `O=c1c(O)c(-c2ccc(O)cc2)oc2cc(O)cc(O)c12`, the call in test [1], in [6], in test [3] and in test [5] was inactive. Besides, in test [2], the half-maximal activity concentration (AC50) was 19.8 µM (active).

As for `CCCCCCCCc1ccc(S(=O)(=O)O)cc1`, the result in test [1], in [2], in [4] and in test [5] was inactive.

With `Cc1cc(=O)oc2cc(N(C)C)ccc12`, the concentration at half-maximal activity (AC50) in [1] was 50 µM (active); in [2] it was 50 µM (active); in test [10] it was 45.6 µM (active). Moreover, the compound was classed as inactive in test [6], in test [3], in test [4], in [5] and in [9].
